In the supplement of paper PMC4466140:

Legend:
Assay in all cases: SPOT peptide array binding signal intensity (averaged, normalized) (arbitrary units (background-subtracted, floor 0; scale differs between SH3 domains)); higher = stronger binding of the SH3 domain to the peptide
AgAbp1 = biological target: AgAbp1
Summary of the method: (§1)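 Binding signal refers to normalized, background-subtracted spot intensity averaged over replicates, expressed in arbitrary units that differ between domains. GST-fused SH3 domains from four yeast species were incubated at 10 μg/ml overnight at 4°C on cellulose membranes of synthetic 15-mer peptides with cysteines replaced by serines. Bound protein was detected with anti-GST antibody, an HRP anti-mouse secondary and luminol, and quantified with Genespotter.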

AgBbc1 = biological target: AgBbc1
Summary of the method: as §1

AgBem1-D1 = biological target: AgBem1-D1
Summary of the method: as §1

AgBzz1-D1 = biological target: AgBzz1-D1
Summary of the method: as §1

AgBzz1-D2 = biological target: AgBzz1-D2
Summary of the method: as §1

AgCyk3 = biological target: AgCyk3
Summary of the method: as §1

AgFus1 = biological target: AgFus1
Summary of the method: as §1

AgHof1 = biological target: AgHof1
Summary of the method: as §1

AgHse1 = biological target: AgHse1
Summary of the method: as §1

AgLsb1 = biological target: AgLsb1
Summary of the method: as §1

AgLsb4 = biological target: AgLsb4
Summary of the method: as §1

AgMyo5 = biological target: AgMyo5
Summary of the method: as §1

AgNbp2 = biological target: AgNbp2
Summary of the method: as §1

AgRvs167 = biological target: AgRvs167
Summary of the method: as §1

AgSho1 = biological target: AgSho1
Summary of the method: as §1

AgSla1-D1-D2 = biological target: AgSla1-D1-D2
Summary of the method: as §1

AgSla1-D3 = biological target: AgSla1-D3
Summary of the method: as §1

CaAbp1-D1 = biological target: CaAbp1-D1
Summary of the method: as §1

CaAbp1-D2 = biological target: CaAbp1-D2
Summary of the method: as §1

CaBbc1 = biological target: CaBbc1
Summary of the method: as §1

CaBem1-D1 = biological target: CaBem1-D1
Summary of the method: as §1

CaBzz1-D1 = biological target: CaBzz1-D1
Summary of the method: as §1

CaBzz1-D2 = biological target: CaBzz1-D2
Summary of the method: as §1

CaCyk3 = biological target: CaCyk3
Summary of the method: as §1

CaFus1 = biological target: CaFus1
Summary of the method: as §1

CaHof1 = biological target: CaHof1
Summary of the method: as §1

CaHse1 = biological target: CaHse1
Summary of the method: as §1

CaLsb1 = biological target: CaLsb1
Summary of the method: as §1

CaLsb4 = biological target: CaLsb4
Summary of the method: as §1

CaMyo5 = biological target: CaMyo5
Summary of the method: as §1

CaNbp2 = biological target: CaNbp2
Summary of the method: as §1

CaRvs167 = biological target: CaRvs167
Summary of the method: as §1

CaRvs167-3 = biological target: CaRvs167-3
Summary of the method: as §1

CaSho1 = biological target: CaSho1
Summary of the method: as §1

CaSla1-D1-D2 = biological target: CaSla1-D1-D2
Summary of the method: as §1

CaSla1-D3 = biological target: CaSla1-D3
Summary of the method: as §1

ScAbp1 = biological target: ScAbp1
Summary of the method: as §1

ScBbc1 = biological target: ScBbc1
Summary of the method: as §1

ScBem1-D1 = biological target: ScBem1-D1
Summary of the method: as §1

ScBzz1-D1 = biological target: ScBzz1-D1
Summary of the method: as §1

ScBzz1-D2 = biological target: ScBzz1-D2
Summary of the method: as §1

ScCyk3 = biological target: ScCyk3
Summary of the method: as §1

ScFus1 = biological target: ScFus1
Summary of the method: as §1

ScHof1 = biological target: ScHof1
Summary of the method: as §1

ScHse1 = biological target: ScHse1
Summary of the method: as §1

ScLsb1 = biological target: ScLsb1
Summary of the method: as §1

ScLsb2 = biological target: ScLsb2
Summary of the method: as §1

ScLsb3 = biological target: ScLsb3
Summary of the method: as §1

ScLsb4 = biological target: ScLsb4
Summary of the method: as §1

ScMyo3 = biological target: ScMyo3
Summary of the method: as §1

ScMyo5 = biological target: ScMyo5
Summary of the method: as §1

ScNbp2 = biological target: ScNbp2
Summary of the method: as §1

ScPex13 = biological target: ScPex13
Summary of the method: as §1

ScRvs167 = biological target: ScRvs167
Summary of the method: as §1

ScSho1 = biological target: ScSho1
Summary of the method: as §1

ScSla1-D1-D2 = biological target: ScSla1-D1-D2
Summary of the method: as §1

ScSla1-D3 = biological target: ScSla1-D3
Summary of the method: as §1

SpAbp1-D1 = biological target: SpAbp1-D1
Summary of the method: as §1

SpBbc1 = biological target: SpBbc1
Summary of the method: as §1

SpBzz1-D1 = biological target: SpBzz1-D1
Summary of the method: as §1

SpBzz1-D2 = biological target: SpBzz1-D2
Summary of the method: as §1

SpCyk3 = biological target: SpCyk3
Summary of the method: as §1

SpHof1 = biological target: SpHof1
Summary of the method: as §1

SpHof1-2 = biological target: SpHof1-2
Summary of the method: as §1

SpHof1-3 = biological target: SpHof1-3
Summary of the method: as §1

SpHse1 = biological target: SpHse1
Summary of the method: as §1

SpLsb1 = biological target: SpLsb1
Summary of the method: as §1

SpLsb4 = biological target: SpLsb4
Summary of the method: as §1

SpMyo1 = biological target: SpMyo1
Summary of the method: as §1

SpNbp2 = biological target: SpNbp2
Summary of the method: as §1

SpPex13 = biological target: SpPex13
Summary of the method: as §1

SpRvs167 = biological target: SpRvs167
Summary of the method: as §1

SpSla1-D1-D2 = biological target: SpSla1-D1-D2
Summary of the method: as §1

SpSla1-D3 = biological target: SpSla1-D3
Summary of the method: as §1

Measured: SPOT peptide array binding signal intensity

SPLGAPPPPPHKDHL
546: AgMyo5
3: AgBzz1-D2 | CaRvs167
2.83: AgRvs167
931: ScMyo3
176: SpBzz1-D1
6: AgSla1-D1-D2
8.5: CaBzz1-D1
1: AgCyk3 | CaHse1 | ScRvs167
11: ScBzz1-D1
670: ScMyo5
1.5: ScHof1
13.5: CaMyo5
not listed: SpBzz1-D2 | SpCyk3 | SpHof1 | SpHof1-2 | SpHof1-3 | SpHse1 | SpLsb1 | SpLsb4 | SpMyo1 | SpNbp2 | SpPex13 | SpRvs167 | SpSla1-D1-D2 | SpSla1-D3
≤ 0: all other assays above

MSPLGAPPPPPHKDH
46.5: CaMyo5
12.7: SpRvs167
0.75: CaHof1 | CaLsb1
5.75: CaHse1
0.833: CaRvs167
42: CaFus1
23: AgHse1
10: CaBzz1-D1
4: AgSho1
751: ScMyo5
1.5: AgFus1 | ScBzz1-D1
3.25: CaBzz1-D2
2: AgSla1-D1-D2 | ScRvs167
0.5: CaBbc1 | SpHof1-3
5: AgNbp2
449: AgMyo5
1060: SpMyo1
9: AgBzz1-D2
700: ScMyo3
6.5: AgBzz1-D1
324: SpBzz1-D1
1: AgCyk3 | AgRvs167 | ScBzz1-D2 | SpHof1
≤ 0: all other assays above
